Assay outcomes as filed in PubChem BioAssay.
Only some compounds are listed: those with a hit (about 19% of all), similar ones and a draw of the others.
DT40 TDP1 no CPT: qHTS for Inhibitors of human tyrosyl-DNA phosphodiesterase 1 (TDP1): qHTS in cells in absence of CPT | DT40 Tdp1-/- hTDP1 cells, no CPT, ATP luminescence, 48 h | Potency, µM (series often up to 46.2 µM), usual class: inhibitors | hit rate 15% among 420,000 | AID 686978, 2013; further: nearly all actives have a fitted effect of over 55% in size
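Growth kinetics read by CellTiter-Glo luminescence after ≥48 hr at 37 °C. Cells: DT40 Tdp1-/- stably carrying human TDP1, 400 per well, compound exposure in the absence of CPT (DMSO vehicle).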
IL-1B inflam inh: inhibitors of inflammasome signaling (IL-1 beta secretion). THP-1 LPS/ATP IL-1B secretion, AlphaLISA, 16 h; active compounds read low. activity change, % at 57.5 µM. hit rate 4.7% among 360,000. AID 743279; in the data active means activity change below about -50%; inconclusive means mostly about -30% to -49%
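Secreted IL-1B measured by AlphaLISA bead assay after 16 h compound exposure of THP-1 cells; compounds (final up to 57.5 uM) added 1 h before LPS (250 ng/mL) and ATP (1.25 mM) stimulation; lower signal means less secretion.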
TDP1 cell CPT: DT40-hTDP1 cell growth loss with CPT | Potency, µM (doses to about 46.2 µM), hits mostly inhibitors | chicken DT40 Tdp1-/-;hTDP1 cells + 20 nM CPT, ATP luminescence, 48 h | hit rate 12% among 420,000; further: nearly all actives have a fitted effect of over 55% in size
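Chicken DT40 Tdp1-/- cells stably complemented with human TDP1 were seeded at 400 cells/well in medium containing 20 nM camptothecin, exposed to pin-transferred compounds, and grown at 37 °C for at least 48 hr. Viability was read as ATP luminescence.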
HT1080NT lethal: kills 2HG-producing HT-1080-NT fibrosarcoma cells; HT-1080-NT fibrosarcoma viability, CellTiter-Glo ATP luminescence, 48 h; Potency, µM (highest dose often 46.1 µM), usual class: cytotoxic; hit rate 1.6% among 360,000; AID 686970;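 further: NT is the 2HG producing partner of a matched IDH1 knockdown line; nearly all actives have a fitted effect of over 55% in size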
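Compounds were tested in concentration-response format on HT-1080-NT cells for 48 hours at 37 degrees C. Cell viability came from CellTiter-Glo luminescence; curves were classified by r2, response magnitude and activity.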
HT1080 IDH1KD tx: HT-1080 IDH1 knockdown cell toxicity (counter line). HT-1080 IDH1 knockdown viability, ATP luminescence, 48 h. Potency, µM (highest dose often 46.1 µM), usual class: cytotoxic. hit rate 2% among 360,000. AID 686971
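Viability of IDH1-knockdown HT-1080 fibrosarcoma cells was assessed by CellTiter-Glo after 48 h at 37 °C with titrated compound; concentration-effect curves were classified by fit quality and response size.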
ELG1 repair inh: blocks ELG1-dependent DNA repair in HEK293T cells. HEK293T ELG1-luciferase reporter, luminescence, 16 h; DNA damage induced by 5-fluorouridine. AID 504467. hit rate 2.3% among 330,000. Potency, µM (top dose mostly 46.1 µM), most hits filed as inhibitors; further: nearly all actives have a fitted effect of over 55% in size
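Overnight (16 hr) co-exposure of 2,000 cells/well to 5-fluorouridine and compound at 37 °C preceded detection. Luciferase was quantified via ONE-Glo luminescence; loss of signal denotes inhibition.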
Hits are given with their value; . = inactive; ? = inconclusive; / = no result shown. Unless noted, the call rests on the fitted dose curve; in most records, active means well fitted curve in the direction sought with a large enough effect; inconclusive means small, poorly fitted or top-dose-only effect, or another doubt; inactive means no such curve, though single readings can be large; an effect the other way counts as inactive or inconclusive.

SMILES	DT40 TDP1 no CPT	IL-1B inflam inh	TDP1 cell CPT	HT1080NT lethal	HT1080 IDH1KD tx	ELG1 repair inh
CCN(CC)c1ccc(/C=C(\C#N)C(=O)NCc2ccccc2)cc1	?	?	.	.	.	?
CC(=O)Nc1ccc(S(=O)(=O)NC(CSc2ccc(C(=O)O)cc2[N+](=O)[O-])C(=O)O)cc1 (stereo unspecified)	.	.	.	.	.	.
COc1cc(/C=C(/C#N)c2nc3ccccc3[nH]2)ccc1OCc1ccc(C(=O)O)o1	.	.	.	.	.	.
COc1ccc(OC)c(CNC(=O)c2ccc3nc(C(C)C)oc3c2)c1	23µM	/	?	/	/	/
CN1/C(=C\C=[N+](C)c2ccccc2)C(C)(C)c2ccccc21	1.3µM	-95	1.2µM	7.1µM	?	?
O=[N+]([O-])c1ccc(CSc2ccc(S(=O)(=O)N3CCCCCC3)cn2)cc1	16.4µM	.	23.1µM	.	.	.
CCS(=O)(=O)c1ccc2oc(SCC(=O)NCc3ccccc3)nc2c1	.	.	.	.	.	.
CCCCc1n[nH]c2c1/C(=N/O)CC(c1ccccc1)C2 (stereo unspecified)	?	-58	?	?	?	?
CCOc1ccc(-c2ccc(/C=C3/C(=N)N4C(C)=CSC4=NC3=O)o2)c([N+](=O)[O-])c1	.	.	?	.	.	25.9µM
Cc1cc2cc3c(cc2nc1SCC(=O)Nc1ccccc1)CCC3	13µM	.	15µM	.	.	.
OCCNc1nc(-c2ccccc2)c2cc(Cl)ccc2n1	.	.	.	?	?	.
Cc1cc(C)c(OCCNC(=O)c2ccccc2Sc2ccccc2C#N)c(C)c1	?	.	18µM	.	.	?
COc1ccc(CCNC(=O)COC(=O)/C=C/c2ccc(OCC#N)c(OC)c2)cc1OC	?	.	.	.	.	.
N#Cc1ccc(-c2nc3ccc(Br)cn3c2Cc2ccsc2)cc1	.	.	.	.	.	/
COc1ccc(NC(=O)c2nnn(Cc3nc(-c4cc(OC)c(OC)c(OC)c4)oc3C)c2C)cc1Cl	.	/	.	/	/	/
O=C(c1cccs1)N1CCN(Cc2nc(-c3ccccc3)no2)CC1	?	.	?	.	.	/
COCCCn1c(SCC(=O)c2ccccc2)nc2ccccc2c1=O	23µM	.	?	.	.	?
O=[N+]([O-])c1cc(Cl)ccc1N1CCCCC1	.	?	.	.	.	?
CC(C)c1ccc(N(CC(=O)N/N=C/c2ccc(OC3CSC3)cc2)S(=O)(=O)c2ccccc2)cc1	?	.	23µM	.	.	.
CCOC(=O)c1cnc2c(C)cc(Cl)cc2c1N1CCN(C)CC1	?	-64	?	.	.	.
O=C(CSc1ccc(Cl)cc1)N1CCN(c2ccc(Cl)cc2[N+](=O)[O-])CC1	?	?	?	?	?	.
CCN(CC)CCn1c2c(c(SCC(=O)Nc3ccc(C(C)C)cc3)nc1=O)CCCC2	?	-50	?	.	.	.
CC(=O)N1CCSc2ccc(S(=O)(=O)NCCc3ccc(C)cc3)cc21	21µM	?	23µM	.	.	?
CCc1n[nH]c2c1/C(=N\O)CC(C)(C)C2	.	.	.	.	.	.
Cc1ccc2[nH]c(CNC(=O)C3CCCCC3)cc2c1	.	.	.	.	.	.
SMILES	DT40 TDP1 no CPT	IL-1B inflam inh	TDP1 cell CPT	HT1080NT lethal	HT1080 IDH1KD tx	ELG1 repair inh
CC1CCN(CC(=O)Nc2ccc(S(=O)(=O)N3CCCC(C)C3)cc2)CC1 (stereo unspecified)	.	-51	?	.	.	?
C=CCn1cc(C(=O)c2cc(Br)ccc2O)cc(C#N)c1=O	?	.	18µM	.	.	?
Cc1ccc(C)c(N2CCN(CCCNC(=O)Cn3cccc3C(=O)c3ccccc3C)CC2)c1	2.6µM	-114	2.6µM	23µM	23µM	?
OCCNCc1cc(Br)ccc1OCc1ccc(F)cc1	?	-81	?	.	.	.
Cc1ccc(NC(=O)Cn2cc3c(n2)CCCC3)cc1Cl	?	/	.	/	/	/
COc1cccc(CNc2nc(Cl)nc3nc[nH]c23)c1	7.9µM	/	16µM	/	/	/
Cc1ccccc1NC(=O)CSc1nc(-c2ccc(F)cc2)nc2c1Cc1ccccc1O2	.	/	.	/	/	/
